Assay results taken from PubChem BioAssay AID1259421 (Broad Institute, 2018).
Where “and” joins values, the source holds several entries; their conditions need not be identical. Identical values can stand only once. Among all 6,400 compounds or so, about 610 (9.5%) were called active. No stated cut-off is given here; in the data, active means activity change below about -70%; inconclusive means no clear call, values can overlap the other calls; inactive means above that. What follows is part of a selection rich in actives, with near analogues and random picks from the rest. Where a structure was tested more than once in an assay, its records may differ in their call.

Experiment: Toxoplasma gondii ME49Luc growth in HeLa cells, luciferase, no IFN-y, primary screen (AID 1259421)
Details: T. gondii ME49Luc in HeLa, 72 h, stronger effect = lower value, concentration not given here

Row | Structure (SMILES) | activity change, negative = inhibition
1 | COC(=O)CN1CN(c2ccccc2)C2(CCN(Cc3cccc4ccccc34)CC2)C1=O | -6.13% (inactive)
2 | C#C[C@]1(O)CC[C@H]2[C@@H]3CCC4=CC(=O)CCC4=C3C=C[C@@]21CC | -82.3% (active)
3 | O=C1NCN(c2ccccc2)C12CCN(CC1COc3ccccc3O1)CC2 (configuration not stated) | -3.91% (inactive) and 4.3% (inactive)
4 | C=CCN1CCC23c4c5ccc(O)c4OC2C(=O)CCC3(O)C1C5 (configuration not stated) | -2.6% (inactive)
5 | Cc1cccc(C(C)c2cnc[nH]2)c1C (configuration not stated) | 15.9% (inactive) and 24.6% (inactive)
6 | N#CC(C#N)=Cc1ccc(O)c(O)c1 | 10.7% (inactive) and 7.11% (inactive)
7 | CC(C)CC(NC(=O)C(Cc1ccccc1)NC(=O)CNC(=O)[C@H](C)NC(=O)C(N)Cc1ccc(O)cc1)C(=O)N[C@H](CCCN=C(N)N)C(=O)O (some centres not stated) | 10.6% (inactive)
8 | C[C@]12Cc3cn[nH]c3C[C@@H]1CC[C@@H]1[C@@H]2CC[C@@]2(C)[C@H]1CC[C@]2(C)O | -3.74% (inactive)
9 | CC(Cc1ccc(O)cc1)NCC(O)c1cc(O)cc(O)c1 (configuration not stated) | -70.6% (active) and 10.9% (inactive)
10 | CC(=O)O[C@H]1C[C@@H](OC(C)=O)C(C)(C)C2C[C@@H](OC(C)=O)[C@]3(C)C(CC[C@@]4(C)[C@H](c5ccoc5)C(=O)[C@H]5O[C@]543)[C@]21C (some centres not stated) | 11.1% (inactive)
11 | N[C@H](CO)Cc1ccccc1 | 1.26% (inactive)
12 | NC(=O)c1cn(C2OC(CO)[C@H](O)[C@@H]2O)c2ncnc(N)c12 (some centres not stated) | -91.9% (active)
13 | NC1CCN(c2cccnc2)C1 (configuration not stated) | 10.7% (inactive)
14 | C[C@@H]1O[C@@H](O[C@@H]2C=C3CCC4C(CC[C@]5(C)[C@@H](c6ccc(=O)oc6)CC[C@]45O)[C@@]3(C)CC2)C(O)C(O)[C@H]1O (some centres not stated) | -85.7% (active)
15 | Fc1ccc(C(OCCN2CCN(CCCc3ccccc3)CC2)c2ccc(F)cc2)cc1 | -67.4% (inactive) and 5.82% (inactive)
16 | O=C(O)c1ccc2[nH]cc(CCCCN3CC=C(c4ccccc4)CC3)c2c1 | 8.65% (inactive) and 4.54% (inactive)
17 | CC(=O)N(C)c1cccc(-c2ccnc3c(C(=O)c4cccs4)cnn23)c1 | 42.5% (inactive)
18 | CC(C)[C@]12O[C@H]1[C@@H]1O[C@]13[C@]1(O[C@H]1C[C@H]1C4=C(CC[C@@]13C)C(=O)OC4)[C@@H]2O | -86.5% (active)
19 | CC[C@@]1(O)C(=O)OCc2c1cc1n(c2=O)Cc2cc3ccccc3nc2-1 | -82.2% (active) and -91.4% (active)
20 | CN[C@@H](C)[C@H](O)c1ccccc1 | -0.966% (inactive)
21 | CN1C(=O)CCS(=O)(=O)C1c1ccc(Cl)cc1 (configuration not stated) | 18% (inactive) and -3.16% (inactive)
22 | COC(=O)C[C@@](O)(CCC(C)(C)O)C(=O)O[C@@H]1C(OC)=C[C@]23CCCN2CCc2cc4c(cc2[C@@H]13)OCO4 | -83.3% (active)
23 | N#Cc1ccccc1-c1cc(-c2ccccn2)cn(-c2ccccc2)c1=O | 3.7% (inactive)
24 | CC(C)=CCC[C@]1(C)C=Cc2c(O)c3c(c(CC=C(C)C)c2O1)O[C@]12C(=C[C@@H]4C[C@H]1C(C)(C)O[C@@]2(CC=C(C)C(=O)O)C4=O)C3=O | -83.4% (active)

Row | Structure (SMILES) | activity change, negative = inhibition
25 | Cc1o[nH]c(=O)c1C[C@H](N)C(=O)O | 13.1% (inactive)
26 | COC[C@H]1OC(=O)c2coc3c2[C@@]1(C)C1=C(C3=O)C2CCC(=O)[C@@]2(C)C[C@H]1OC(C)=O (some centres not stated) | -5.28% (inactive)
27 | CN1C2CCC1CC(OC(=O)c1cc(Cl)cc(Cl)c1)C2 (configuration not stated) | -1.24% (inactive) and 2.27% (inactive)
28 | CCN(CC)Cc1nccn1-c1ccc([N+](=O)[O-])cc1C(=O)c1ccccc1Cl | -2.08% (inactive)
29 | CCCCCCC(C)(C)c1ccc(C2CC(O)CCC2CCCO)c(O)c1 (configuration not stated) | 0.246% (inactive)
30 | O=C(O)c1ccccn1.O=C(O)c1ccccn1.O=C(O)c1ccccn1.[Cr] | 10.5% (inactive)
31 | C#Cc1cccc2c1c(C(=O)c1ccc(Cn3c(C)nc4cnccc43)c(F)c1)cn2C(=O)N(C)C | -7.53% (inactive)
32 | CC1(C)C(=O)C=C[C@@]2(C)C1C(=O)C(=O)[C@]1(C)C2CC[C@@]2(C)[C@H](c3ccoc3)C[C@H]3O[C@]321 (some centres not stated) | -86.1% (active)
33 | CC(C)=CCCN1CCC(NC(=O)[C@](O)(c2ccccc2)C2CCCC2)CC1 | 1.64% (inactive)
34 | O=C1CC2OCC=C3CN4CC[C@]56c7ccccc7N1C5[C@H]2[C@H]3CC46 (some centres not stated) | 15.9% (inactive) and 2.19% (inactive)
35 | CN1C2C[C@H](OC(=O)[C@H](CO)c3ccccc3)C[C@H]1[C@@H](O)C2 | 4.91% (inactive)
36 | O=C1c2ccccc2C(=O)c2ccccc21 | -6.04% (inactive)
37 | C[C@]12C=CC(=O)C=C1CCC1C2CC[C@]2(C)C(=O)CCC12 (some centres not stated) | 3.57% (inactive)
38 | C[C@@H]1O[C@@H](O[C@H]2CC[C@]3(C=O)C4CC[C@]5(C)[C@@H](C6=CC(=O)OC6)CC[C@]5(O)C4CC[C@]3(O)C2)[C@H](O)[C@H](O)[C@H]1O (some centres not stated) | -76.4% (active)
39 | C[C@]12CCC3[C@@H](CC[C@@H]4C[C@H](O)CC[C@]34C)[C@@H]1CCC2=O (some centres not stated) | 8.25% (inactive)
40 | Clc1cccc(SC2CCNCC2)n1 | 18.6% (inactive)
41 | NC(=NCc1ccc(Cl)cc1)SCCCc1cnc[nH]1 | -1.21% (inactive) and -3.65% (inactive)
42 | C=C(C)[C@@H]1CCC(C)=C[C@H]1c1c(OC)cc(C)cc1OC | 13.1% (inactive) and 2.72% (inactive)
43 | CSCCC(NC(=O)C(Cc1ccccc1)NC(=O)CNC(=O)CNC(=O)C(N)Cc1ccc(O)cc1)C(=O)O (configuration not stated) | 10.2% (inactive)
44 | CC1(C)CC[C@]2(C(=O)O)CC[C@]3(C)[C@H](C(=O)C=C4[C@@]5(C)C=C(C#N)C(=O)C(C)(C)[C@@H]5CC[C@]43C)[C@@H]2C1 | -98.8% (active)
45 | CC(C)(C)OC(=O)c1ncn2c1[C@@H]1CCCN1C(=O)c1c(Br)cccc1-2 | 6.65% (inactive)
46 | CCC(CO)(C(=O)OC1CC2CCC(C1)[N+]2(C)C)c1ccccc1 (configuration not stated) | 0.204% (inactive)
47 | CCCCC(CC)COC(=O)c1ccccc1C(=O)OCC(CC)CCCC (configuration not stated) | 9.98% (inactive)
48 | C[CH2][Hg][S]c1ccccc1C(=O)O | -88.9% (active) and -92.1% (active)

Row | Structure (SMILES) | activity change, negative = inhibition
49 | C[C@H](N)Cc1ccccc1 | 4.68% (inactive)
50 | Cc1o[nH]c(=O)c1CC(N)C(=O)O (configuration not stated) | 3.8% (inactive)
51 | CC1=C[C@H]2[C@]3(O)[C@H](C)[C@@H](O)[C@@]4(O)[C@H]([C@@H]3C=C(CO)C[C@]2(O)C1=O)C4(C)C | -3.08% (inactive)
52 | Cn1cc(C(=O)C(=O)N[C@H]2CN3CCC2CC3)c2ccccc21 | 3.13% (inactive) and -2.73% (inactive)
53 | CC(=O)O[C@@]12CO[C@@H]1C[C@H](O)[C@@]1(C)C(=O)[C@H](O)C3=C(C)[C@@H](O)C[C@@](O)([C@@H](OC(=O)c4ccccc4)[C@H]21)C3(C)C | -60.3% (inactive) and 13.9% (inactive)
54 | COc1cc([C@@H]2c3cc4c(cc3[C@@H](O)C3COC(=O)C32)OCO4)cc(OC)c1O (some centres not stated) | -8.26% (inactive)
55 | CC(C)(C)c1cc(C=C(C#N)C#N)cc(Br)c1O | -39.2% (inactive)
56 | COc1cc2c3cc1Oc1c(OC)c(OC)cc4c1[C@@H](Cc1cccc(c1)Oc1ccc(c(O)c1)C[C@@H]3N(C)CC2)N(C)CC4 | -11.3% (inactive)
57 | C=CC[C@@]1(O)CC[C@H]2[C@@H]3CCC4=CC(=O)CCC4=C3C=C[C@@]21C | 9.86% (inactive)
58 | COC(=O)NC(=S)Nc1ccccc1NC(=S)NC(=O)OC | 8.42% (inactive) and 11.6% (inactive)
59 | CCN1C[C@]2(OC(=O)c3ccccc3NC(C)=O)CCC(OC)[C@]34C1[C@H](CC23)[C@@]1(O)CC(OC)[C@H]2CC4C1(O)[C@H]2OC (some centres not stated) | -6.02% (inactive)
60 | CCCN(CCC)C1CCc2ccc(O)cc2C1 (configuration not stated) | -0.0815% (inactive) and 4.46% (inactive)
61 | Oc1cc(Cl)ccc1Oc1ccc(Cl)cc1Cl | -80.6% (active) and -88.3% (active)
62 | Cc1ccccc1-n1c(CF)nc2ccc(N)cc2c1=O | 11.5% (inactive)
63 | NC1=NC(=O)N2CC12 (configuration not stated) | 6.84% (inactive)
64 | C[C@H]1OC(O[C@H]2[C@@H](O)CC(O[C@H]3[C@@H](O)C[C@H](O[C@H]4CC[C@]5(C)C6CC[C@]7(C)[C@@H](C8=CC(=O)OC8)[C@@H](O)C[C@]7(O)[C@@H]6CC[C@@H]5C4)O[C@@H]3C)O[C@@H]2C)C[C@H](O)C1O (some centres not stated) | -71.3% (active)
65 | Nc1ccc([As](=O)(O)O)cc1 | 2.94% (inactive)
66 | CCN1CC2(COC(=O)c3ccccc3N3C(=O)CC(C)C3=O)CCC(OC)C34C5CC6C(OC)CC(O)(C5C6OC)C(O)(C(OC)C23)C14 (configuration not stated) | 4.55% (inactive)
67 | O=C(N[C@H]1CN2CCC1CC2)c1ccc(Cl)cc1 | 10.2% (inactive) and 9.22% (inactive)
68 | CN1Cc2ccccc2[C@@H]2c3cccc4[nH]cc(c34)C[C@H]21 | -78.9% (active)
69 | C[C@]12CC[C@H](O)C[C@H]1CC[C@@H]1[C@@H]2CC[C@]2(C)[C@@H](C3=CC(=O)OC3)CC[C@]12O | -86.6% (active)
70 | O=C1Nc2ccc(Cl)cc2C(c2ccccc2Cl)=NC1O (configuration not stated) | 5.64% (inactive)
71 | CN(C)[C@@H]1C(=O)C(C(N)=O)C(=O)[C@@]2(O)C(=O)C3C(=O)c4c(O)cccc4[C@@](C)(O)C3[C@H](O)C12 (some centres not stated) | -0.0524% (inactive)
72 | C/C=C(\C)C(=O)N[C@@H](c1ccccc1)[C@@H](O)C(=O)O[C@H]1C[C@@]2(O)[C@@H](OC(=O)c3ccccc3)[C@@H]3[C@]4(OC(C)=O)CO[C@@H]4C[C@H](O)[C@@]3(C)C(=O)[C@H](OC(C)=O)C(=C1C)C2(C)C | -82.1% (active)
